The whole screen tested about 370,000 compounds, of which about 4,800 (1.3%) were called active. The sample holds actives, similar compounds and a random draw of the others, so the mix is not that of the screen.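 Rule for the calls: active = inhibition above about 21% made by adding two undisclosed values (limit read from the data); inactive = the rest.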
What follows are compounds tested against Protein arginine N-methyltransferase 1 (Homo sapiens) (UniProt Q99873) (assay: human PRMT1 activity-probe blockers – biochemical, fluorescence polarization, primary screen (AID 652257)). Conditions: recombinant PRMT1, activity-based probe fluorescence polarization; at 2.79 µM; stronger effect = higher value.
Protein arginine N-methyltransferase 1 (Homo sapiens), sequence (Q99873 whole entry, looked up): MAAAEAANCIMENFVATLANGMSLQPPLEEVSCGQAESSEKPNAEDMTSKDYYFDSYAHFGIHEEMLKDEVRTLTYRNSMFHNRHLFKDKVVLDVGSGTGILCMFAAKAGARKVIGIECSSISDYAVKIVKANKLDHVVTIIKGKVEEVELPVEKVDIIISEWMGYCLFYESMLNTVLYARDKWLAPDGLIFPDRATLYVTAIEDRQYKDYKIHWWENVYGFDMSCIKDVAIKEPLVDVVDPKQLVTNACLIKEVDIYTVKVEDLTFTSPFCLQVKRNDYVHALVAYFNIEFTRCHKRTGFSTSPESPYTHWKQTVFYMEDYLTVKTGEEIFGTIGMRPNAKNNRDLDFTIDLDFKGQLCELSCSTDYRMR

Row | Structure (SMILES) | inhibition
1 | COc1ccc(-c2cc(-c3nnc(SCc4ccc([N+](=O)[O-])cc4)n3N)[nH]n2)cc1 | -4.36% (inactive)
2 | Cc1cccc(NC(=O)COC(=O)CCc2ccccc2)c1C | -1.61% (inactive)
3 | CCCCNC(=O)C[C@H]1C[C@@]2(C(=O)OC)C(=C[C@H](COCc3ccccc3)O[C@@H]2C)N(Cc2ccc(Cl)cc2Cl)C1=O | -3.14% (inactive)
4 | CCC(c1nnnn1Cc1ccco1)N(Cc1cc2cc(OC)ccc2[nH]c1=O)C1CCCCC1 (stereo not given) | 35.9% (active)
5 | NS(=O)(=O)c1cc(C(=O)OCC(=O)NNC(=O)c2ccccc2)ccc1Cl | -1.9% (inactive)
6 | O=C(CSc1nnc(-c2ccccc2)n1Cc1ccco1)Nc1ccccc1-c1ccccc1 | 12.6% (inactive)
7 | Fc1ccc(COc2cccc(-c3n[nH]c(=S)o3)c2)cc1 | 31.7% (active)
8 | Cc1cc(NC(=O)c2ccccc2C)no1 | -1.67% (inactive)
9 | CCOC(=O)c1csc(NC(=O)C2CCCN(S(=O)(=O)c3ccc(Cl)s3)C2)n1 (stereo not given) | -5.11% (inactive)
10 | CN=C(c1ccccc1)c1c(C)cccc1C | -2.83% (inactive)
11 | N#CCC(=O)NC(=O)NCC1CC1 | 1.85% (inactive)
12 | Cc1ccc(N/N=C2\COC(C)(C)CC2=O)cc1 | -2.4% (inactive)
13 | CCc1n[nH]c(=S)n1/N=C/c1c[nH]c2ccc(Br)cc12 | 29.8% (active)
14 | CCC(C)c1ccc(NC(=S)N2CCCC2)cc1 (stereo not given) | 2.33% (inactive)
15 | Cc1ccccc1NC(=O)CSC(=O)c1ccccc1 | 24.5% (active)
16 | Cc1c(NS(=O)(=O)c2cc(C(=O)NCCc3ccc(F)cc3)cc(Cl)c2Cl)c(=O)n(-c2ccccc2)n1C | -3.45% (inactive)
17 | CCOC(=O)[C@@]12CCC3=C1N(CCC3)C(=O)[C@H](CC(=O)N1CCN(C(=O)c3ccco3)CC1)C2 | -2.33% (inactive)
18 | CCOC(=O)[C@]12CCCC3=C1N(CCC3)C(=O)[C@@H](CC(=O)NCc1cccs1)C2 | 1.5% (inactive)
19 | O=C(Nc1ccc(Br)cc1)OCCN1C(=O)CCC12CCC(c1ccccc1)CC2 (stereo not given) | -1.94% (inactive)
20 | COc1ccc(N2C(=O)C(O)C2c2ccc(C)cc2)cc1 (stereo not given) | 3.23% (inactive)
21 | COc1ccc(N=Nc2c(-c3ccc(OC)cc3)[nH]oc2=O)cc1 | -0.55% (inactive)
22 | CCOC(=O)Cc1csc(SCC(=O)Nc2ccc(C)cc2F)n1 | 1.96% (inactive)
23 | COC(=O)c1cc(S(=O)(=O)N2CCN(c3ccccc3C)CC2)cn1C | -0.8% (inactive)
24 | NC(=O)c1ncn([C@@H]2O[C@H](CNCc3cnc(N4CCOCC4)s3)[C@@H](O)[C@H]2O)n1 | -0.65% (inactive)
25 | COc1cccc(/C=C2\CC3(OC(C)=O)CCCN2C3)c1 (stereo not given) | -1.33% (inactive)
26 | CSc1cccc(NC(=O)CN2C(=O)COc3ccc(S(=O)(=O)N4CCOCC4)cc32)c1 | -1.34% (inactive)
27 | CC(C)(C)c1cc(CN2CCN(CCC#N)CC2)cc(C(C)(C)C)c1O | 9% (inactive)
28 | CCC(c1ccc(NC(=O)OC(C)(C)C)cc1)c1cc(OC)cc(OC)c1 (stereo not given) | 0.65% (inactive)

Row | Structure (SMILES) | inhibition
29 | COc1ccc(CSc2nnc(SCC(=O)Nc3ccccc3C(F)(F)F)s2)cc1 | -1.07% (inactive)
30 | CCOC(=O)c1ccc(N2C(=O)CC(Sc3nc(O)c(CC)c(=O)[nH]3)C2=O)cc1 (stereo not given) | -0.27% (inactive)
31 | O=C(Nc1cc(S(=O)(=O)N2CCOCC2)ccc1OCC(F)(F)F)c1ccc(N2CCCC2=O)cc1 | -0.65% (inactive)
32 | Cc1c(NC(=O)/C=C/C(=O)O)cccc1[N+](=O)[O-] | 70.3% (active)
33 | Cc1ccc(-c2ccc(/C=C(\C#N)C(N)=S)o2)c([N+](=O)[O-])c1 | 34.7% (active)
34 | CCOC(=O)c1c(N=CN(C)C)c(C#N)c2n1CCCC2 | -2.76% (inactive)
35 | CC(C)CNS(=O)(=O)CC1NCCc2ccccc21 (stereo not given) | 4.3% (inactive)
36 | CC1CCN(c2ccc(C(=O)O)cc2NS(=O)(=O)c2ccc(Br)s2)CC1 | -1.42% (inactive)
37 | C=CCN1C(=O)c2ccc(C(=O)N3CCC(C(=O)OCC)CC3)cc2C1=O | -1.32% (inactive)
38 | COc1ccc(CN(CCN2CCOCC2)C(=O)c2ccc(C)cc2)cc1OC | 2.63% (inactive)
39 | Cc1ccc(Cn2cc(CN3[C@@H](CC(C)C)COc4ccc(Cl)cc4S3(=O)=O)nn2)cc1 | -3.14% (inactive)
40 | O=C(Cc1ccccc1)NCC1OCCc2ccccc21 (stereo not given) | 0% (inactive)
41 | Oc1c(C(c2ccco2)N2CCC3(CC2)OCCO3)sc2ncnn12 (stereo not given) | 21.8% (active)
42 | COC(=O)[C@@]12CCCCC3=C1N(CCC3)C(=O)[C@H]2CC(=O)NCc1cccc2ccccc12 | 0.96% (inactive)
43 | COc1ccccc1CN(C)C(=O)C1(c2ccc(Cl)cc2)CC1 | -2.06% (inactive)
44 | CCCCOCCCNC(=O)C[C@H]1C[C@@]2(C(=O)OC)C(=C[C@H](COCc3ccccc3)O[C@@H]2C)N(Cc2cccc3ccccc23)C1=O | -1.04% (inactive)
45 | COc1ccc(-n2c(SCC(=O)Nc3ccc(C)c(Cl)c3)nc3ccccc3c2=O)cc1 | 0.06% (inactive)
46 | COc1ccc(N(CC(=O)N2CCOCC2)S(=O)(=O)c2ccccc2)cc1Cl | 3.25% (inactive)
47 | Cc1ccc(-c2nn(-c3ccccc3)cc2/C=C2\SC(=S)N(CCCCCC(=O)O)C2=O)o1 | 78.2% (active)
48 | COC(=O)c1c(C)oc2ccc(N(C(=O)Oc3ccccc3)S(=O)(=O)c3ccccc3)cc12 | 1.53% (inactive)
49 | c1csc(-c2nnc(SCc3nc4ccccc4[nH]3)o2)c1 | -6.14% (inactive)
50 | c1ccc(CSc2ncnc3c2sc2nc(N4CCOCC4)c4c(c23)CCCC4)cc1 | -1.26% (inactive)
51 | O=C(CSc1cccc[n+]1[O-])c1ccc(-c2ccccc2)cc1 | 39.5% (active)
52 | COc1cc(NC(=S)NNC(=O)CC(C)C)c(OC)cc1Cl | 5.88% (inactive)
53 | Clc1ccc(C(Cn2ccnc2)OCc2ccsc2Cl)c(Cl)c1 (stereo not given) | 1.55% (inactive)
54 | COC(=O)C1=C[C@@H](C(=O)OC)[C@@H]2C3=C(C(=O)[C@]2(C)NC(=O)c2ccccc2)[C@H](C)n2c(=O)n(C)c(=O)n2[C@@H]3C1 | 1.61% (inactive)
55 | CC1CCN(C(=O)C2CCN(S(=O)(=O)N3CCC4(CC3)OCCO4)CC2)CC1 | -2.98% (inactive)

From PubChem BioAssay AID652257 (The Scripps Research Institute Molecular Screening Center, 2013)
